Measurements as given in PubChem BioAssay (NCI).
Values joined by “and” are separate entries in the source; they are usually repeats but may differ in a detail not shown here. Equal entries are not always repeated. The panel holds about 83,000 compounds, 20% with a hit somewhere; the sample as a whole holds those more often.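 48-hour exposure, single concentration, 96-well plates; percent growth endpoint where 0 means no net growth. Active: below 10.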 A structure can be active in one record and inactive in another. Active and inactive are the calls of the source.

system: UACC-62 melanoma; experiment: NCI-60 one-dose screen, 48 h (100 = growth as untreated, 0 = no growth, -100 = all killed); conditions: 10 µM

Compound | growth
Cc1cc(N(CCOS(C)(=O)=O)CCOS(C)(=O)=O)ccc1C=Nc1ccc(-c2nc(Cc3ccccc3)sc2C)cc1 | 37.8% (inactive)
O=[N+]([O-])c1cc[n+]([O-])cc1 | 91.1% (inactive)
C#CCN(Cc1ccc2nc(N)[nH]c(=O)c2c1)c1ccc(C(=O)NC(CCC(=O)O)C(=O)O)cc1 (stereo unspecified) | 81.6% (inactive)
CN(C)CCOC1(Cc2ccc(Cl)cc2Cl)CCC(C(C)(C)C)CC1 (stereo unspecified) | -26% (active) and -56.2% (active)
COc1ccc(C(=O)C(CN(C)C)CN(C)C)cc1 | 73.4% (inactive)
CC1=CC(=C(c2ccc(N)cc2)c2ccc(N)cc2)C=CC1=N | -20.2% (active) and 22.6% (inactive)
Cc1ccc(Sc2ccccc2N)cc1 | 90.2% (inactive)
C=C1C(=O)OC2CC1C(OC(C)=O)C/C(C)=C/CC/C(C)=C\CCC2(C)O (stereo unspecified) | 44.5% (inactive)

system: LOX IMVI melanoma; experiment: as above; conditions: 10 µM

Compound | growth
Cc1cc(N(CCOS(C)(=O)=O)CCOS(C)(=O)=O)ccc1C=Nc1ccc(-c2nc(Cc3ccccc3)sc2C)cc1 | 34.9% (inactive)
O=[N+]([O-])c1cc[n+]([O-])cc1 | 96.3% (inactive)
C#CCN(Cc1ccc2nc(N)[nH]c(=O)c2c1)c1ccc(C(=O)NC(CCC(=O)O)C(=O)O)cc1 (stereo unspecified) | 16% (inactive)
CN(C)CCOC1(Cc2ccc(Cl)cc2Cl)CCC(C(C)(C)C)CC1 (stereo unspecified) | -100% (active)
COc1ccc(C(=O)C(CN(C)C)CN(C)C)cc1 | 82.4% (inactive)
CC1=CC(=C(c2ccc(N)cc2)c2ccc(N)cc2)C=CC1=N | 7.6% (active) and 22.4% (inactive)
Cc1ccc(Sc2ccccc2N)cc1 | 76.1% (inactive)
C=C1C(=O)OC2CC1C(OC(C)=O)C/C(C)=C/CC/C(C)=C\CCC2(C)O (stereo unspecified) | 6.22% (active)

system: SK-MEL-28 melanoma; experiment: as above; conditions: 10 µM

Compound | growth
O=[N+]([O-])c1cc[n+]([O-])cc1 | 115% (inactive)
C#CCN(Cc1ccc2nc(N)[nH]c(=O)c2c1)c1ccc(C(=O)NC(CCC(=O)O)C(=O)O)cc1 (stereo unspecified) | 95.2% (inactive)
CN(C)CCOC1(Cc2ccc(Cl)cc2Cl)CCC(C(C)(C)C)CC1 (stereo unspecified) | -58.7% (active) and -50% (active)
COc1ccc(C(=O)C(CN(C)C)CN(C)C)cc1 | 83.1% (inactive)
CC1=CC(=C(c2ccc(N)cc2)c2ccc(N)cc2)C=CC1=N | 28.8% (inactive) and 45.9% (inactive)
Cc1ccc(Sc2ccccc2N)cc1 | 118% (inactive)

system: SK-MEL-2 melanoma; experiment: as above; conditions: 10 µM

Compound | growth
Cc1cc(N(CCOS(C)(=O)=O)CCOS(C)(=O)=O)ccc1C=Nc1ccc(-c2nc(Cc3ccccc3)sc2C)cc1 | 86.3% (inactive)
O=[N+]([O-])c1cc[n+]([O-])cc1 | 110% (inactive)
C#CCN(Cc1ccc2nc(N)[nH]c(=O)c2c1)c1ccc(C(=O)NC(CCC(=O)O)C(=O)O)cc1 (stereo unspecified) | 143% (inactive)
CN(C)CCOC1(Cc2ccc(Cl)cc2Cl)CCC(C(C)(C)C)CC1 (stereo unspecified) | 94.8% (inactive) and 54.6% (inactive)
COc1ccc(C(=O)C(CN(C)C)CN(C)C)cc1 | 149% (inactive)
CC1=CC(=C(c2ccc(N)cc2)c2ccc(N)cc2)C=CC1=N | -27.7% (active) and 41.7% (inactive)
Cc1ccc(Sc2ccccc2N)cc1 | 15.9% (inactive)
C=C1C(=O)OC2CC1C(OC(C)=O)C/C(C)=C/CC/C(C)=C\CCC2(C)O (stereo unspecified) | 41.5% (inactive)

system: EKVX NSCLC; experiment: as above; conditions: 10 µM

Compound | growth
Cc1cc(N(CCOS(C)(=O)=O)CCOS(C)(=O)=O)ccc1C=Nc1ccc(-c2nc(Cc3ccccc3)sc2C)cc1 | 11.1% (inactive)
O=[N+]([O-])c1cc[n+]([O-])cc1 | 110% (inactive)
C#CCN(Cc1ccc2nc(N)[nH]c(=O)c2c1)c1ccc(C(=O)NC(CCC(=O)O)C(=O)O)cc1 (stereo unspecified) | 55.6% (inactive)
CN(C)CCOC1(Cc2ccc(Cl)cc2Cl)CCC(C(C)(C)C)CC1 (stereo unspecified) | 48.2% (inactive) and 54.6% (inactive)
COc1ccc(C(=O)C(CN(C)C)CN(C)C)cc1 | -17% (active)
CC1=CC(=C(c2ccc(N)cc2)c2ccc(N)cc2)C=CC1=N | 15.5% (inactive) and 46.2% (inactive)
Cc1ccc(Sc2ccccc2N)cc1 | 121% (inactive)
C=C1C(=O)OC2CC1C(OC(C)=O)C/C(C)=C/CC/C(C)=C\CCC2(C)O (stereo unspecified) | 59.3% (inactive)

system: SN12C renal; experiment: as above; conditions: 10 µM

Compound | growth
Cc1cc(N(CCOS(C)(=O)=O)CCOS(C)(=O)=O)ccc1C=Nc1ccc(-c2nc(Cc3ccccc3)sc2C)cc1 | 52.3% (inactive)
O=[N+]([O-])c1cc[n+]([O-])cc1 | 92.8% (inactive)
C#CCN(Cc1ccc2nc(N)[nH]c(=O)c2c1)c1ccc(C(=O)NC(CCC(=O)O)C(=O)O)cc1 (stereo unspecified) | 48.9% (inactive)
CN(C)CCOC1(Cc2ccc(Cl)cc2Cl)CCC(C(C)(C)C)CC1 (stereo unspecified) | 18.8% (inactive) and -12.6% (active)
COc1ccc(C(=O)C(CN(C)C)CN(C)C)cc1 | 98.9% (inactive)
CC1=CC(=C(c2ccc(N)cc2)c2ccc(N)cc2)C=CC1=N | 10.3% (inactive) and 6.77% (active)
Cc1ccc(Sc2ccccc2N)cc1 | 89% (inactive)
C=C1C(=O)OC2CC1C(OC(C)=O)C/C(C)=C/CC/C(C)=C\CCC2(C)O (stereo unspecified) | 40.6% (inactive)
